# Records with an inconclusive call do not appear. Values without a mark were called inactive. Calls of active or inactive are those of the source. Calls come from the whole dose curve; as a rule, active = well fitted cell-killing curve with a large enough effect; inconclusive = small, poorly fitted or top-dose-only effect, or effect the other way; inactive = flat fitted curve, though single readings scatter.
# Assay: MultiTox-Fluor Cytotoxicity Assay - LYMP1-001 - Dead Cells (AID 946);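 note: 0% = DMSO and 100% = tetraoctylammonium bromide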
# Conditions: LYMP1-001 lymphoblastoid cells, dead-cell protease fluorescence; series mostly up to 92.2 µM; cytotoxicity (dead cells): at the top concentration
# From the text: NIH Chemical Genomics Center [NCGC]
# NIH Molecular Libraries Screening Centers Network [MLSCN]
# National Institutes of Environmental Health Sciences [NIEHS]
# National Toxicology Program [NTP]
# We have developed a 1536-well cell-based assay for quantitative high throughput screening (qHTS) against a number of cell lines to determine in vitro cytotoxicity of small molecules. This particular assay uses a human lymphoblastoid cell line (LYMP1-001) purchased from Coriell Institute for Medical Research.
# NCGC Assay Protocol Summary:
# The MultiTox-Fluor Cytotoxicity Assay (Promega) is a homogeneous method to simultaneously measure the relative number of live and dead cells in culture by detecting changes in cell membrane integrity. There are two fluorogenic peptide substrates in the assay reagent. Viable cells are determined when the cell-permeant substrate (GF-AFC) enters the cell and is cleaved by protease from live cells resulting in liberated fluorophore. This live-cell protease activity restricted to viable cells is proportional to cell number. The dead cells are determined by using fluorogenic cell-impermeant peptide substrate (bis-AAF-R110) which cleaved by dead cell proteases leaking from damaged cell membrane.
# Using the MultiTox-Fluor Cytotoxicity Assay, the relative number of dead cells was measured in the lymphoblastoid cell line with complete culture medium following compound treatment for 16 hours. The assay was performed in opaque black Kalypsys 1536-well plates. In the screen, tetraoctylammonium bromide was used as positive control. Library compounds were measured for their ability to cause acute toxicity in the cell line, as reflected by an increase in dead cell protease activity, in a concentration-dependent manner. Data were normalized to the controls for basal activity (DMSO only) and 100% stimulation (15 uM tetraoctylammonium bromide). AC50 values were determined from concentration-response data modeled with the standard Hill equation.
# qHTS protocol for MultiTox-Fluor Cytotoxicity assay
# [Step] [Parameter] [Value] [Description]
# 1. Reagent; 5 uL; 2500 lymphoblastoid cells/well
# 2. Time; 5 hr; 37 C incubation
# 4. Controls; 23 nL; Tetraoctylammonium bromide 6.4pM to 92 uM
# 5. Time; 16 hr; 37 C incubation
# 6. Reagent; 5 uL; MuliTox-Fluor Assay reagent
# 7. Time; 60 min; Room Temperature
# 8. Detection; dead-cell fluorescence (Ex/Em=485/520); EnVision plate reader
# Keywords: cytotoxicity, lymphoblastoid cell line, fluorescence, NTPHTS, NTPHTS_NCGC, NIEHS, EPA, DSSTox, MLSMR, MLSCN, NIH Roadmap, qHTS, NCGC
Structure (SMILES),cytotoxicity (dead cells),outcome
NCCc1ccc(O)cc1,5.87%,
Clc1ccc(C(c2ccc(Cl)cc2)C(Cl)(Cl)Cl)cc1,13.1%,
CC(C)c1cccc(C(C)C)c1O,-21%,
CN1C[C@H](C(=O)N[C@]2(C)O[C@@]3(O)[C@@H]4CCCN4C(=O)[C@H](Cc4ccccc4)N3C2=O)C=C2c3cccc4[nH]cc(c34)C[C@H]21,-7.84%,
O=C(O)CCCc1ccc(N(CCCl)CCCl)cc1,-19.2%,
CCCC(C)(COC(N)=O)COC(N)=O,4.92%,
C[C@]12CCC(=O)C=C1CC[C@@H]1[C@@H]2CC[C@]2(C)C(=O)CC[C@@H]12,,inactive
C[C@]1(O)CC[C@H]2[C@@H]3CCC4=CC(=O)CC[C@]4(C)[C@@]3(F)[C@@H](O)C[C@@]21C,-4.36%,
COC(=O)C(c1ccccc1)C1CCCCN1 (stereo not drawn),-6.53%,
COc1cc(OC)c(OC)cc1C=O,-8.04%,
CC(C)NC(C)C,-12.8%,
Nc1ccccc1C(=O)O,5.25%,
COP(=S)(OC)Oc1ccc(SC)c(C)c1,-0.117%,
Nc1ccccc1,-9.87%,
CCC(C)(C)c1ccc(O)cc1,6.8%,
O=P1(N(CCCl)CCCl)NCCCO1 (stereo not drawn),-14.9%,
CCOC(=O)CC(SP(=S)(OC)OC)C(=O)OCC (stereo not drawn),-7.6%,
Oc1ccc(Cl)cc1,-4.48%,

# Reference: PubChem BioAssay (NCATS)
